Screening results from PubChem BioAssay.
CASP6 VEID inh: inhibitors of human caspase-6; inhibition, % at 12.5 µM; AID 686996; purified caspase-6, Z-VEID-R110 cleavage fluorescence; P55212; hit rate 0.53% among 350,000;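 active = mean inhibition across replicates at least about 35%, with every replicate also reaching that limit, limit read from the data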;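 also: 0% = median of neutral control wells and 100% = no fluorescence left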
INS-1E GSIS act: primary screen for activators of insulin secretion dependent on glucose, INS-1E cells, GLuc reporter luminescence. INS-1E GLuc reporter insulin secretion, 2-3 h. activation, % at 16.6 µM. hit rate 0.61% among 370,000. AID 743287;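 active = lowest replicate activation of at least 40%, so every replicate reaches that level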;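 also: 0% = median of neutral control wells and 100% = median of IBMX positive control wells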
ERAP1 inh: ERAP1 (human) enzyme inhibition | hit rate 0.15% among 340,000 | inhibition, % at 10.7 µM | recombinant ERAP1, Leu-AMC fluorescence, 60 min;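 active = mean replicate inhibition of at least 30%, or all replicates individually reaching that 30% level; inactive = mean below 30% and not every replicate reaching it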;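 also: 0% = neutral control wells and 100% = L-leucinethiol positive control wells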
FGF22 binding: binders of recombinant human FGF22 by thermal shift | Q9HCT0 | SYPRO orange fluorescence; percent of sucrose octasulfate shift, DMSO zero | activity (Tm shift, normalised), % at 9.99 µM | hit rate 1.5% among 340,000 | AID 651658;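 active = mean Tm shift, scaled 0 neutral to 100 positive control, at about 1.3% or above, every replicate too, limit read from the data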
Target sequence (Q9HCT0 whole entry, looked up): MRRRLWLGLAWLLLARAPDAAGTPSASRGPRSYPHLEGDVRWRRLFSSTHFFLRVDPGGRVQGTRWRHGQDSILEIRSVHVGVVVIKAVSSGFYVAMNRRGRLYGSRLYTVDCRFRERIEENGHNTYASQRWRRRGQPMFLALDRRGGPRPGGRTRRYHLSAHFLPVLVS
SIRT5 inh: inhibitors of human sirtuin-5 desuccinylase. Q9NXA8. Purified SirT5, succinyl-peptide AMC, trypsin-coupled fluorescence. hit rate 1.1% among 330,000. AID 652115. inhibition, % at 15 µM; in the data active = inhibition above about 15%
Target sequence (Q9NXA8 whole entry, looked up): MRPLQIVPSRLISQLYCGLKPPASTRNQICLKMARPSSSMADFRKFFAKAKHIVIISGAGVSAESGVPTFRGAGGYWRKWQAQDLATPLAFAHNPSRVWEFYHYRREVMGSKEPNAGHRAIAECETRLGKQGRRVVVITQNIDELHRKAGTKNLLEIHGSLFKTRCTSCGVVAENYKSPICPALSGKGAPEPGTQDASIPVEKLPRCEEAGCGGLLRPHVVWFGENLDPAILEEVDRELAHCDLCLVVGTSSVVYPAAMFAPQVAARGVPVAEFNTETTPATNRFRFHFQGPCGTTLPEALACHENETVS
An asterisk follows results filed as active; x = no result given. Hits are enriched below; roughly 3.3% of the tested compounds scored in any of these assays.

SMILES	CASP6 VEID inh	INS-1E GSIS act	ERAP1 inh	FGF22 binding	SIRT5 inh
O=C(CCN1C(=O)/C(=C/c2ccccc2Cl)SC1=S)Nc1ccccc1C(=O)O	1.0	2.6	2.8	x	17.8*
Cc1ccc2sc(C)[n+](CCCS(=O)(=O)[O-])c2c1	-0.9	-2.3	1.2	0.0	-8.6
C[C@@H]1CN([C@@H](C)CO)S(=O)(=O)c2ccc(/C=C/c3ccccc3)cc2O[C@H]1CN(C)C(=O)NC1CCCC1	-1.4	-3.9	0.0	0.1	16.2*
OC1CCCN(CC(O)c2ccccc2)C1 (centres undefined)	-0.4	7.9	0.9	42.9*	-0.5
C=CCc1cc(OC)ccc1OCCN1CC(C)OC(C)C1 (centres undefined)	-1.2	7.0	-2.1	-0.2	101.6*
COc1cccc(/C=N/Nc2nc(C)cc(=O)[nH]2)c1OC	41.7*	8.0	3.9	41.9	-0.9
COc1ccc(-c2csc(C(C)(NC(C)=O)c3ccc(OC)cc3)n2)cc1 (centres undefined)	2.9	-2.0	-2.4	-0.2	1.5
CCOC(=O)c1sc(NC(=O)c2ccco2)nc1-c1ccccc1	-3.6	5.1	4.5	0.1	x
Cc1noc(C)c1NC(=O)Nc1ccc2c(c1)C(=O)N([C@H](C)CO)C[C@@H](C)[C@H](CN(C)Cc1ccc(Cl)c(Cl)c1)OCCCC[C@H](C)O2	-0.6	-11.4	-3.8	0.3	2.6
Cc1ccc(NC(=O)c2ccc(COc3ccc4c(c3)CCC4)cc2)c(C)c1	x	111.1*	x	x	x
O=C(O)[C@@H]1CCCN1C(=O)c1ccccc1N1C(=O)[C@@H]2Cc3c([nH]c4ccccc34)C(c3cccc(Cl)c3)N2C1=O (some centres undefined)	-2.2	-5.0	32.7*	0.2	1.6
CCOc1ccc(NC(=O)CN2C(=O)S/C(=C/c3cccn3C)C2=O)cc1	0.6	-1.4	-0.2	0.1	111.9*
COc1ccc2nc(Cl)c(C#N)cc2c1	1.7	9.7	0.5	42.3	0.4
Cc1ccc(S(=O)(=O)N(C)C[C@H]2OCCCC[C@H](C)Oc3ccc(NS(=O)(=O)c4ccc(F)cc4)cc3C(=O)N([C@@H](C)CO)C[C@@H]2C)cc1	-2.0	-10.6	3.4	-0.7	3.1
COc1ccc(S(=O)(=O)N2C[C@H](O)COC[C@@H]3O[C@@H](CC(=O)NCCN4CCCCC4)CC[C@H]32)cc1	x	32.1	x	0.4	x
CCn1c(CSCc2ccccc2)n[nH]c1=S	-2.8	23.1	2.5	0.2	36.6*
C[C@H](NC(=O)C[C@H]1C[C@@H]2c3cc(NC(=O)CC4CC4)ccc3O[C@@H]2[C@H](CO)O1)c1ccccc1	-2.5	0.8	-1.0	-0.3	0.7
Cc1cc(NC(=O)/C=C/c2ccc(Cl)cc2)no1	x	49.5*	x	x	x
CCOC(=O)c1cccc(Nc2ncnc3ccc(C)cc23)c1	x	-14.5	x	x	x
COc1ccc(NC(=O)c2ccc(NC(=O)CN3CCN(c4ccccc4OC)CC3)cc2)cc1	-4.4	x	2.3	43.4*	x
CNC[C@@H]1Oc2c(NC(=O)c3cc(C)nn3C)cccc2C(=O)N([C@H](C)CO)C[C@H]1C	1.7	12.8	0.6	0.0	-2.2
O=C(N[C@H]1CC[C@H](CC(=O)N2CCC(Cc3ccccc3)CC2)O[C@H]1CO)c1cnccn1	0.3	1.0	3.0	-0.2	-0.8
CN(C)C(=O)C[C@H]1CC[C@@H]2[C@H](COc3ccc(NC(=O)C4CCCC4)cc3C(=O)N2C)O1	0.3	5.0	-3.8	x	9.8
CCOC(=O)c1c(C)nc(C)c(C(=O)OCC)c1-c1ccc(OC)cc1	-2.0	-10.4	-3.8	0.4	25.6*
CCn1c(Cc2ccccc2)n[nH]c1=S	0.8	x	x	-0.2	30.5*
SMILES	CASP6 VEID inh	INS-1E GSIS act	ERAP1 inh	FGF22 binding	SIRT5 inh
COc1ccc(CN2CC3(CCN(C(=O)C4CCC4)CC3)c3c(n(C)c4cc(OC)ccc34)[C@H]2CO)cc1	x	-19.7	x	x	x
Cc1ccc(C)c(NC(=O)CCC(=O)N/N=C/c2ccc3c(c2)OCO3)c1	-3.0	-10.9	10.3	43.4*	1.4
N#Cc1ccsc1NC(=O)CN1CCN(Cc2ccccc2)CC1	1.0	1.0	-1.0	43.2*	-2.4
COc1cccc(NC(=O)N[C@@H]2C=C[C@@H](CC(=O)N3CCCCC3)O[C@@H]2CO)c1	2.4	22.0	-1.1	x	-7.1
CCCCCc1cc(=O)oc2c(C(CCN(CC)CC)c3cc(OC)c(OC)c(OC)c3)c(OC)cc(OC)c12 (centres undefined)	3.9	62.9*	0.5	0.1	-2.4
C/C(=N\NC(=O)c1ccccc1)c1cccc(Br)c1	-1.2	3.7	0.7	0.0	1.7
CCCC(=O)Nc1ccc2c(c1)C(=O)N(C)[C@H]1CC[C@H](CC(=O)NCCc3ccncc3)O[C@@H]1CO2	0.5	x	-0.1	-0.1	-5.1
C/C=C/c1ccc([C@@H]2[C@@H](CO)N(C(=O)c3cnccn3)C23CN(C(C)=O)C3)cc1	-0.6	2.4	-3.2	0.0	-4.5
C[C@@H]1CN([C@@H](C)CO)C(=O)c2cccc(NS(=O)(=O)c3ccc(Cl)cc3)c2O[C@@H]1CN(C)C(=O)Nc1ccc(C(F)(F)F)cc1	x	-21.0	x	x	x
O=c1oc2c(CN3CCN(CCO)CC3)c(O)ccc2cc1-c1ccccn1	-0.7	-2.6	98.5*	0.0	-127.3
COc1ccc2oc(C(=O)N3CCN(c4ncccn4)CC3)c(C)c2c1	35.9*	40.5	0.4	0.0	0.2
Cc1cccc(NC(=S)Nn2cnnc2)c1C	-1.8	-0.2	-1.0	43.3*	-4.4
CC(=O)N(c1cc(C)ccc1C)c1ccccc1[N+](=O)[O-]	-0.4	x	-1.1	43.0*	x
COc1ccc2oc(C(=O)Nc3nnc(C)s3)c(C)c2c1	-4.8	52.7*	-0.4	0.1	-2.1
C[n+]1ccccc1/C=C/c1cc(Br)ccc1O	-12.8	-6.4	11.1	0.0	1.9
Cc1ccc(-c2ccc(CN3C(C(C)C)C(=O)N(Cc4cn(Cc5ccco5)nn4)CCS3(=O)=O)cc2)cc1 (centres undefined)	18.5	x	-2.7	-0.1	15.9*
CC(C)C(NS(=O)(=O)c1ccc2c(c1)Cc1cc(S(=O)(=O)NC(C(=O)O)C(C)C)ccc1-2)C(=O)O (centres undefined)	1.6	23.1	2.0	-0.1	25.2*
CCc1ccc2c(c1)C(=O)c1ccccc1C2=O	-2.6	8.2	2.5	43.0*	7.1
O=C(NNc1cccc(Cl)n1)Nc1ccc(F)cc1	-3.3	x	-0.5	43.8*	4.8
COc1ccc(C#Cc2ccc3c(c2)[C@]2(C(=O)N3)[C@H](c3ccc(OCCO)cc3)N3[C@H](c4ccccc4)[C@H](c4ccccc4)OC(=O)[C@H]3[C@@H]2C(=O)N2CCCCCCC2)cc1	-0.5	x	1.2	0.1	0.5
C[C@H]1CN([C@@H](C)CO)C(=O)c2cc(NC(=O)CCN3CCOCC3)ccc2O[C@@H]1CN(C)Cc1ccccc1	2.5	14.3	3.1	-0.7	0.8
CC(=O)N(C)C[C@H]1Oc2cc(-c3cccc(C#N)c3)ccc2S(=O)(=O)N([C@H](C)CO)C[C@@H]1C	3.1	8.5	8.9	x	-0.1
C[C@@H]1CCCCO[C@@H](CN(C)CC2CCCCC2)[C@@H](C)CN([C@H](C)CO)C(=O)c2cc(NC(=O)CCCCCC(=O)Nc3ccccc3N)ccc2O1	1.5	9.0	1.5	-0.1	x
Cc1ccccc1C(=O)N/N=C/c1ccccn1	0.5	x	1.1	-0.1	-3.9
CN(C)S(=O)(=O)c1cccc(-n2sc3ccccc3c2=O)c1	-1.9	65.5*	18.7	0.4	x
O=C(CN1CCN(C(=O)c2cncn2-c2ccc(F)cc2)CC1)Nc1ccccc1C(F)(F)F	6.0	7.0	-0.2	-0.1	-0.3
CCCCc1c(-c2ccccc2OC)ncn1Cc1ccc(Cl)cc1Cl	-3.7	x	0.0	0.0	x
CCCNC(=O)[C@@H]1[C@@H](CO)[C@@H]2Cn3c(ccc(-c4ccc(C(=O)N(C)C)cc4)c3=O)[C@@H]2N1CCC	0.5	5.1	0.1	0.1	-5.7
